# Measured values from PubChem BioAssay.
# The source made the active and inactive calls.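 Rule for the calls, unless noted: active = visually confirmed hit in the image check and inhibition above 20%; inconclusive = visually confirmed hit but inhibition not above 20%; inactive = no visual hit in the image check.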
# Columns and labels:
# [1] = inhibitors of TNFa-induced NFkB p65 translocation, primary screen, imaging, HUVEC, MLSMR starter and 10KST1 sets (AID 438;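 active = inhibition above 20% together with a positive visual image hit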;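 note: compound added about 3h40 before a 20 min TNFalpha stimulation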;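 for inhibition: signal is the nuclear over cytoplasmic p65 intensity ratio per well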); conditions: HUVEC TNFa-induced p65 nuclear translocation; cell count: measured here: nuclei count (cytotoxicity indicator), at 2.08 µM; inhibition: at 2 µM, stronger effect = higher value, 0% TNFa-plus-vehicle, 100% no-TNFa wells
# [2] = reduction of polyQ htt aggregates in cells – imaging, exon1htt(103Q)mCFP cells, high-content imaging, primary screen (AID 483;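 active = visual image review flags a hit and inhibition of aggregation exceeds 20%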;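 note: compound exposure lasted 3 days before fixation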;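 for nuclei count: percent of the per-plate median nuclei count of sample wells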); conditions: exon1htt(103Q)mCFP cell line, aggregate imaging, at 2 µM; inhibition of aggregation: stronger effect = higher value; nuclei count: measured here: cell count, toxicity
# [3] = endothelial E-selectin expression blockers – imaging, HUVEC, immunofluorescence, MLSMR starter and 10KST1 sets, primary screen (AID 487); conditions: HUVEC TNFalpha-induced E-selectin immunofluorescence imaging, at 2 µM; inhibition: stronger effect = higher value; nuclei count: measured here: cell number, toxicity;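 for inhibition: signal is fraction of cell area covered by stained E-selectin grains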;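 for nuclei count: 100% = median nuclei count of all wells on the same plate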
# [4] = molecular target: Voltage-gated potassium channel subunit beta-2 (Rattus norvegicus) (UniProt P62483); test: inhibitors of rat Kvbeta2 reductase activity – biochemical, NADPH fluorescence, primary screen (AID 622;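 active = fluorescence slope higher than the sample average by over 3 SD, cut at about -0.22 in these data, passing the limit was not always enough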;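 note: slope of raw intensity against log time taken from 70 to 1610 s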); conditions: recombinant KvBeta, 4-cyanobenzaldehyde reduction, at 10 µM, stronger effect = higher value
# Sequence of Voltage-gated potassium channel subunit beta-2 (Rattus norvegicus) (P62483 whole entry, looked up): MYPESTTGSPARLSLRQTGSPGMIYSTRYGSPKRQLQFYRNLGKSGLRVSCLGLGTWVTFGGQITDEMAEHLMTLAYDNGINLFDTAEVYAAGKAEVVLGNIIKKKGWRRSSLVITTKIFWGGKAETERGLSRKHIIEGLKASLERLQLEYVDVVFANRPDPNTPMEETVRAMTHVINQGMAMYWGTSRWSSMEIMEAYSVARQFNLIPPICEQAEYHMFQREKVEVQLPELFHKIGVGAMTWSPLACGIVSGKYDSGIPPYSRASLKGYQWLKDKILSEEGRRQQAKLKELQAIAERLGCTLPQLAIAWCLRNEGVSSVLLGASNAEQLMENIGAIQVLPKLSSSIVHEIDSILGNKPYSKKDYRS
# [5] = molecular target: Voltage-gated potassium channel subunit beta-2 (Rattus norvegicus) (UniProt P62483); test: enhancers of rat Kvbeta2 NADPH turnover – biochemical, NADPH fluorescence, primary screen (AID 623;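 active = NADPH fluorescence slope more negative than the mean of all samples by about 3 SD, 99.7% confidence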;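 note: fluorescence intensity change per second fitted from 20 to 320 s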); conditions: Recombinant KvBeta, NADPH fluorescence decrease slope, 10 min; at 10 µM; stronger effect = lower value
# [6] = molecular target: Alpha-2C adrenergic receptor (Homo sapiens) (UniProt P18825); test: compounds altering alpha2C-coupled GIRK flux – cell-based, HEK293 alpha2C/GIRK1/2, thallium flux, primary screen (AID 624;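 active = fluorescence slope after compound addition differing from the mean of all screened samples at 99.7% confidence, in either direction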;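 note: slope of fluorescence ratio to pre-addition baseline per second over 15 to 24 s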); conditions: thallium flux BTC fluorescence, at 10 µM, actives lie on both sides
# Sequence of Alpha-2C adrenergic receptor (Homo sapiens) (P18825 whole entry, looked up): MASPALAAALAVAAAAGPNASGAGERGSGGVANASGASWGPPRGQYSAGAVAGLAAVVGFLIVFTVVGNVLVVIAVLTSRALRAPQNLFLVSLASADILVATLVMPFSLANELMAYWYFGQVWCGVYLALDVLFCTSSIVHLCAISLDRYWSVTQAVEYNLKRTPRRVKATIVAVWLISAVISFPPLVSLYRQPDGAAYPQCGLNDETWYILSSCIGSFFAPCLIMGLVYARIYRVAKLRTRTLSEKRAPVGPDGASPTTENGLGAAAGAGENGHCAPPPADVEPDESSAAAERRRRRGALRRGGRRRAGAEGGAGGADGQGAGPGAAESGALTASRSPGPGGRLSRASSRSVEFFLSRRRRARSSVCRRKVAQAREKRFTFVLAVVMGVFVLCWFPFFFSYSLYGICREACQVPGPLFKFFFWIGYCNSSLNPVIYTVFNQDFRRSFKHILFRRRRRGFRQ
# [7] = blockers of RIG-like receptor reporter activation – cell-based, Sendai virus stimulus, luciferase, 10K MLSCN set, TLR/RLR signaling modifier project, primary screen (AID 602276;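 active = inhibition at or above 50% at 10 µM; inactive = inhibition below 50%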;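 note: firefly luciferase from ISG56 promoter only with Renilla not read in this screen; 0% = Sendai virus plus DMSO and 100% = medium plus DMSO without virus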); conditions: HEK293 RL24 IRF3 luciferase reporter, at 10 µM, stronger effect = higher value
# [8] = TLR3 IRF3 reporter activation blockers – cell-based, poly I:C stimulus, luciferase, 10K MLSCN set, primary screen (AID 602277;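 active = inhibition of the reporter signal at or above 50%; inactive = inhibition below 50%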); conditions: HEK293-TLR3 RL24 IRF3 luciferase reporter, at 10 µM, stronger effect = higher value
SMILES,cell count [1],inhibition [1],inhibition of aggregation [2],nuclei count [2],inhibition [3],nuclei count [3],fluorescence slope [4],NADPH fluorescence slope [5],slope [6],inhibition [7],inhibition [8]
Cc1ccc(CNC(=O)C2CCCN(S(=O)(=O)c3cnc[nH]3)C2)cc1 (stereo not drawn),768,-11% (inactive),-30.5% (inactive),102%,-23.4% (inactive),92.7%,-0.538 (inactive),-1.6e-05 (inactive),0.00735 (inactive),-2.34% (inactive),15.9% (inactive)
Cc1ccc(C)c(N2CCN(C(=O)CCCn3c(=S)[nH]c4cc5c(cc4c3=O)OCO5)CC2)c1,494,2.5% (inactive),-3.8% (inactive),109%,-37.7% (inactive),114%,-0.433 (inactive),1.2e-05 (inactive),0.00641 (inactive),0.122% (inactive),17.7% (inactive)
COC(=O)c1ccccc1NC(=O)C1CCN(S(=O)(=O)c2cc(C)ccc2OC)CC1,607,3.6% (inactive),-20.2% (inactive),111%,-76.8% (inactive),123%,-0.454 (inactive),-2.4e-07 (inactive),0.00507 (inactive),18.9% (inactive),28.7% (inactive)
C=CCn1c(SCC(=O)Nc2cccc(OC)c2)nnc1-c1cccnc1,619,-4.8% (inactive),0.3% (inactive),118%,-52.7% (inactive),104%,-0.527 (inactive),-9.5e-06 (inactive),0.00671 (inactive),10.5% (inactive),16.9% (inactive)
CC1CN(c2ccc(Oc3ccccc3)cc2)c2nc3c(c(=O)n(CC(N)=O)c(=O)n3C)n2C1 (stereo not drawn),706,-12.4% (inactive),4.2% (inactive),106%,-15.8% (inactive),93.4%,-0.546 (inactive),-6.5e-05 (inactive),0.00659 (inactive),9.73% (inactive),22.4% (inactive)
CCCc1nc(NCc2ccncc2)c2nnn(Cc3ccccc3F)c2n1,711,-6.1% (inactive),-40.7% (inactive),116%,-57% (inactive),120%,-0.507 (inactive),-0.000136 (inactive),0.00544 (inactive),9.12% (inactive),19.1% (inactive)
CCOc1cc(C2NC(=O)NC(O)(C(F)(F)F)C2C(=O)c2ccccc2)ccc1OC (stereo not drawn),383,6.8% (inactive),4.9% (inactive),86.1%,-51% (inactive),121%,-0.378 (inactive),3.5e-05 (inactive),0.00542 (inactive),5.58% (inactive),11.7% (inactive)
CS(=O)(=O)N(CC(=O)N1CCc2ccccc2C1)c1ccc2c(c1)OCO2,262,1.6% (inactive),17% (inactive),97.2%,14.1% (inactive),77.8%,-0.481 (inactive),-5.5e-05 (inactive),0.00584 (inactive),11% (inactive),23.8% (inactive)
CCN1CCN(Cc2nc3c(c(=O)n(C)c(=O)n3C)n2CC(=O)c2ccccc2)CC1,465,-1.8% (inactive),-8.6% (inactive),89.6%,-9.3% (inactive),106%,-0.556 (inactive),-3e-05 (inactive),0.00683 (inactive),6.82% (inactive),38.5% (inactive)
COc1ccc(C)cc1NC(=O)CSc1nnnn1Cc1ccccc1,709,-1.6% (inactive),-27.3% (inactive),107%,8.3% (inactive),124%,-0.528 (inactive),-1.1e-05 (inactive),0.00685 (inactive),-7.12% (inactive),13.4% (inactive)
COc1ccccc1N(CC(=O)NCc1ccccn1)S(C)(=O)=O,355,-7.9% (inactive),26.7% (inactive),83.6%,29.3% (inactive),75.4%,-0.422 (inactive),-4.6e-05 (inactive),0.00261 (inactive),7.95% (inactive),32.3% (inactive)
Cc1onc(-c2c(Cl)cccc2Cl)c1C(N)=O,406,6.3% (inactive),-2.8% (inactive),98.3%,-52% (inactive),98.7%,-0.5 (inactive),2.7e-05 (inactive),0.00603 (inactive),-11.6% (inactive),7.29% (inactive)
COc1ccccc1OCC(=O)N1CCNC1=O,652,2.2% (inactive),-1.9% (inactive),101%,-78.6% (inactive),104%,-0.548 (inactive),-4.2e-06 (inactive),0.00602 (inactive),0.107% (inactive),20.1% (inactive)
CCOC(=O)c1ccc(N(CC(=O)NC2CCCC2)C(=O)CNC(=O)c2ccco2)cc1,626,-7.8% (inactive),5.5% (inactive),79.3%,-11.3% (inactive),105%,-0.508 (inactive),-5.1e-05 (inactive),0.0066 (inactive),15.3% (inactive),18.5% (inactive)
CCOC(=O)c1c(C)[nH]c(C(=O)Cn2c(=O)oc3ccccc32)c1C,256,7.6% (inactive),17.3% (inactive),97.3%,31.3% (inactive),98.7%,-0.285 (inactive),-6.3e-06 (inactive),0.00653 (inactive),-8.59% (inactive),-12.4% (inactive)
CCSC1=C(C#N)C(c2ccccc2OC)CC(=O)N1 (stereo not drawn),631,-1.9% (inactive),-4.5% (inactive),86.7%,-16.2% (inactive),106%,-0.436 (inactive),1.7e-05 (inactive),0.00579 (inactive),-0.399% (inactive),17.9% (inactive)
Cc1cc(C(=O)NCCN2CCN(c3cccc(Cl)c3)CC2)n(-c2ccccc2)n1,647,5.5% (inactive),-25.2% (inactive),78.7%,-50.5% (inactive),108%,-0.531 (inactive),-2.8e-05 (inactive),0.00538 (inactive),16.7% (inactive),35% (inactive)
CCn1c(SCC(=O)Nc2ccc(C(=O)OC)cc2)nnc1-c1cccs1,654,11.5% (inactive),24.6% (inactive),110%,42.7% (inactive),106%,-0.379 (inactive),-5.2e-05 (inactive),0.00499 (inactive),14.1% (inactive),12.6% (inactive)
CCN(CC)C(=O)C1CCCN(c2ncnc3c2cnn3-c2ccc(Cl)cc2)C1 (stereo not drawn),745,-5.2% (inactive),0.8% (inactive),103%,-21.1% (inactive),109%,-0.543 (inactive),-1.7e-05 (inactive),0.00713 (inactive),10.8% (inactive),53.6% (active)
Cc1ccc(NC(=O)CC2C(=O)NC3CCCCC3N2C(=O)c2ccc(F)cc2)cc1C (stereo not drawn),461,-10.3% (inactive),-9.9% (inactive),123%,-55.7% (inactive),178%,-0.478 (inactive),2.4e-05 (inactive),0.00684 (inactive),12.1% (inactive),15.6% (inactive)
Cc1ccc(C(C(=O)NC2CCCCC2)N(C(=O)c2csnn2)C2CCCC2)o1 (stereo not drawn),514,-8.3% (inactive),-9.5% (inactive),103%,-68.9% (inactive),112%,-0.547 (inactive),1.5e-05 (inactive),0.00533 (inactive),14.4% (inactive),47.6% (inactive)
CCOC(=O)c1sc2cccc(F)c2c1N,546,-17.8% (inactive),24.4% (inactive),102%,4.5% (inactive),110%,-0.319 (inactive),-7.4e-05 (inactive),0.00522 (inactive),-3.55% (inactive),-14.4% (inactive)
CCN(c1cccc(C(F)(F)F)c1)S(=O)(=O)c1ccc2c(c1)CCN2C(=O)C1CC1,495,2.7% (inactive),3.1% (inactive),97.3%,-51.5% (inactive),104%,-0.405 (inactive),-4.7e-05 (inactive),0.00287 (inactive),-11.8% (inactive),-25.9% (inactive)
Cc1ccc(OCCN2CCN(C(=O)CCC(=O)Nc3nnc(C)s3)CC2)cc1,349,-4.3% (inactive),-14.8% (inactive),100%,-18.9% (inactive),100%,-0.318 (inactive),-6.3e-05 (inactive),0.00527 (inactive),9.9% (inactive),19.2% (inactive)
O=C(CSc1nc2c(c(=O)n1-c1ccc(F)cc1)SCC2)NCC1CCCO1 (stereo not drawn),256,9.8% (inactive),16.7% (inactive),94.5%,-8.7% (inactive),78.2%,-0.462 (inactive),-5.5e-05 (inactive),0.00463 (inactive),17.7% (inactive),19.7% (inactive)
O=C(c1ccc2nc(N3CCCCC3)sc2c1)N1CCN(c2ccccn2)CC1,669,-0.8% (inactive),-24.8% (inactive),99.9%,5% (inactive),118%,-0.589 (inactive),5.6e-06 (inactive),0.00632 (inactive),-4.41% (inactive),3.71% (inactive)
COc1ccc(Cl)cc1-c1n[nH]c(=S)o1,546,8.2% (inactive),-5.3% (inactive),104%,-86.8% (inactive),111%,-0.378 (inactive),-3.6e-05 (inactive),0.00602 (inactive),20.2% (inactive),23.5% (inactive)
COc1ccc(OCCCC(=O)Nc2nncs2)cc1,296,22.6% (inactive),12.8% (inactive),95.6%,-32.3% (inactive),102%,-0.294 (inactive),-3.4e-05 (inactive),0.00603 (inactive),-0.71% (inactive),5.99% (inactive)
